Results from the supplement of paper PMC11732987, “Enantioselective OTUD7B fragment discovery through chemoproteomics screening and high-throughput optimisation” (Communications Chemistry, 2025).

Key:
Experiment in all cases: log2 ratio of Biotin-Ahx-Ub-VS probe labelling (fragment/DMSO); higher = less target engagement (more negative = stronger competition), active = hit call of the paper (q ≤ 0.05, log2 ratio ≤ -1)
Details in all cases: compound concentration: 200 uM; treatment time: 3 h
OTUD6B = molecular target: T1, OTUD6B (UniProt Q8N6M0)
T1 sequence (whole entry): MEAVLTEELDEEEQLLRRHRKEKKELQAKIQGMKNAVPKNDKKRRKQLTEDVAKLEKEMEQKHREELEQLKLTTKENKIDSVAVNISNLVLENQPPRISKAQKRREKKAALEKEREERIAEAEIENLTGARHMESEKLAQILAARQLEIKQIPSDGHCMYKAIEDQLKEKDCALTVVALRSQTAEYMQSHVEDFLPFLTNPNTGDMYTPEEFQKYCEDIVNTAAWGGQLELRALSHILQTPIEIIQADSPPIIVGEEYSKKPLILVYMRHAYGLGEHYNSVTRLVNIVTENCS
Method in brief: (§1)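 Global-median-normalised Spectronaut label-free quantities were compared by unpaired t-test, and values are average log2 ratios of fragment over vehicle. Only proteins with ≥2 unique peptides were used. HEK293T lysate (495 µg per sample) was treated in triplicate with fragment at 200 µM or vehicle for 3 h and then with Biotin-Ahx-Ub-VS at 0.5 µM final for 1 h. Labelled DUBs were then NeutrAvidin-enriched, digested with LysC and trypsin, and run by diaPASEF LC-MS/MS.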

OTUD7B = molecular target: T2, OTUD7B (UniProt Q6GQQ9)
T2 sequence (whole entry): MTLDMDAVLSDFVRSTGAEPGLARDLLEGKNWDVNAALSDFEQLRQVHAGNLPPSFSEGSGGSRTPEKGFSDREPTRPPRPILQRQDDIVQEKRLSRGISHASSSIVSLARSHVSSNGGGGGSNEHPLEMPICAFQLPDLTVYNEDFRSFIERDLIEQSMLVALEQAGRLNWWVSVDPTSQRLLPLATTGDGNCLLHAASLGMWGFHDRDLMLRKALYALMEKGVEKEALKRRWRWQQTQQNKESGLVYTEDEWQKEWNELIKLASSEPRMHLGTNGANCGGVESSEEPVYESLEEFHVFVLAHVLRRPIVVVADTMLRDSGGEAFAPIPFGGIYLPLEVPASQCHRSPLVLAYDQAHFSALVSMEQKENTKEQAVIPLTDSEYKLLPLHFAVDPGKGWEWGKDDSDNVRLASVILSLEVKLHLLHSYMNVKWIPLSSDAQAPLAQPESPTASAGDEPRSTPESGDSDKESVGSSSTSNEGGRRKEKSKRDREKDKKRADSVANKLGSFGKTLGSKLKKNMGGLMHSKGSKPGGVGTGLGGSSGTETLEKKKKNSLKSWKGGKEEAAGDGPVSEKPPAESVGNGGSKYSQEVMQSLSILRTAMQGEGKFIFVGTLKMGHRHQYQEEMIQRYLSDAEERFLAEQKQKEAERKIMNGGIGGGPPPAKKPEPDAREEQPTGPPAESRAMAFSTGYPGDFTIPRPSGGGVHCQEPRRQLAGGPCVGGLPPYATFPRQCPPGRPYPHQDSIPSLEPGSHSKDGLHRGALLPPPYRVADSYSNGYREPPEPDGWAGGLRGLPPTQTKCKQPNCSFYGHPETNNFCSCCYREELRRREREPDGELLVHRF
Method in brief: as §1

PRPF8 = PRPF8 (UniProt Q6P2Q9)
Method in brief: as §1

PSMD7 = molecular target: T3, PSMD7 (UniProt P51665)
T3 sequence (whole entry): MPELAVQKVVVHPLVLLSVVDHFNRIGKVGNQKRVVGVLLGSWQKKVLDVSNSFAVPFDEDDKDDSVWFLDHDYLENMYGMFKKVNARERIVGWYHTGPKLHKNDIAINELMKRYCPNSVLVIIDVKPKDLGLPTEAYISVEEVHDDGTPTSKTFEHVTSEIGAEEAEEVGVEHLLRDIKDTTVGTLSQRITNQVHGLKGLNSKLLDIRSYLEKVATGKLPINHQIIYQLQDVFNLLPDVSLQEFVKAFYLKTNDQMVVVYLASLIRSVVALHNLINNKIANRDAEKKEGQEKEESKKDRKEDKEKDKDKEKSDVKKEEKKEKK
Method in brief: as §1

UCHL1 = UCHL1 (UniProt P09936)
Chain of UCHL1 (P09936 whole entry, looked up): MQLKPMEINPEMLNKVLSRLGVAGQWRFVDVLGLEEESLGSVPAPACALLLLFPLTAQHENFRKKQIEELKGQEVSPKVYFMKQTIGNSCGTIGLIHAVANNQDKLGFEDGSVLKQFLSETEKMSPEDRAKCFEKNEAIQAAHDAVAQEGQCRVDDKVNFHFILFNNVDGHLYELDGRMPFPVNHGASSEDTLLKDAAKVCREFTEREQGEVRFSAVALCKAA
Method in brief: as §1

UCHL3 = molecular target: T4, UCHL3 (UniProt P15374)
T4 sequence (whole entry): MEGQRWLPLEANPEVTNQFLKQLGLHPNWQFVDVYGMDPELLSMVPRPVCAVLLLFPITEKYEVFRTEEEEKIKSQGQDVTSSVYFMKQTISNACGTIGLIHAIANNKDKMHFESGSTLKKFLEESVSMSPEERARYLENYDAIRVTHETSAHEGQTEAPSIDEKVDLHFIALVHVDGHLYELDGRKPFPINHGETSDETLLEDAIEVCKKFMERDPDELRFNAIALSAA
Method in brief: as §1

UCHL5 = molecular target: T5, UCHL5 (UniProt Q9Y5K5)
T5 sequence (whole entry): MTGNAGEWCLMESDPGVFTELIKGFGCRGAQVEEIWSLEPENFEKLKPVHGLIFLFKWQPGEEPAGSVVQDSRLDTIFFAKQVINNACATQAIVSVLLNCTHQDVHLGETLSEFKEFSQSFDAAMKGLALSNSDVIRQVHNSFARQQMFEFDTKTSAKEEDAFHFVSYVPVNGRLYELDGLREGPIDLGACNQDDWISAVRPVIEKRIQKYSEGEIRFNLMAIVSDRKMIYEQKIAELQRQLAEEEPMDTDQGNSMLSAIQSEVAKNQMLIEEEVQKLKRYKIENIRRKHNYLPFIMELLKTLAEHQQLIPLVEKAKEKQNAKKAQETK
Method in brief: as §1

USP10 = USP10 (UniProt Q14694)
Chain of USP10 (Q14694 whole entry): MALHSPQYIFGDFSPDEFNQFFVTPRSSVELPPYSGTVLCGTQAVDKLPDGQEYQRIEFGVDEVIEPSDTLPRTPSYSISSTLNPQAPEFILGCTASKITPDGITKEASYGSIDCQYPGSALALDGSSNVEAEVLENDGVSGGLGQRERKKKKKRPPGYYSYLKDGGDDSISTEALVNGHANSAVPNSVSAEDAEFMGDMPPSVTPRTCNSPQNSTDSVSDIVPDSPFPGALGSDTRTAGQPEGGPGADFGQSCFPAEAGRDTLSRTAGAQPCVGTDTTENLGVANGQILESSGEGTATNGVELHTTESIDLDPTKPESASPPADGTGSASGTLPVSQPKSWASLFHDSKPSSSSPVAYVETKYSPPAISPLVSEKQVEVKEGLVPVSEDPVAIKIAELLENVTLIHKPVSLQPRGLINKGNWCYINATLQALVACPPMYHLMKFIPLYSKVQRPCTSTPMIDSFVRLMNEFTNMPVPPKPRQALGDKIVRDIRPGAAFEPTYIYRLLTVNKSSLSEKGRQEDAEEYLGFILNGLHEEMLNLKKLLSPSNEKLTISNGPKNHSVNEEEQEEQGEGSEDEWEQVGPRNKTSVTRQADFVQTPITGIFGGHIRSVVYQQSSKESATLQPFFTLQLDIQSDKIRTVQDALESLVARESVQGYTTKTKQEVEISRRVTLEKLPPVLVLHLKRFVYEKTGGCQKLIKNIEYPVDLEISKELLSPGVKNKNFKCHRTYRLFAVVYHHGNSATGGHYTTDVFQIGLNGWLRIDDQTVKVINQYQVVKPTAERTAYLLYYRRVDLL
Method in brief: as §1

USP15 = molecular target: T6, USP15 (UniProt Q9Y4E8)
T6 sequence (whole entry): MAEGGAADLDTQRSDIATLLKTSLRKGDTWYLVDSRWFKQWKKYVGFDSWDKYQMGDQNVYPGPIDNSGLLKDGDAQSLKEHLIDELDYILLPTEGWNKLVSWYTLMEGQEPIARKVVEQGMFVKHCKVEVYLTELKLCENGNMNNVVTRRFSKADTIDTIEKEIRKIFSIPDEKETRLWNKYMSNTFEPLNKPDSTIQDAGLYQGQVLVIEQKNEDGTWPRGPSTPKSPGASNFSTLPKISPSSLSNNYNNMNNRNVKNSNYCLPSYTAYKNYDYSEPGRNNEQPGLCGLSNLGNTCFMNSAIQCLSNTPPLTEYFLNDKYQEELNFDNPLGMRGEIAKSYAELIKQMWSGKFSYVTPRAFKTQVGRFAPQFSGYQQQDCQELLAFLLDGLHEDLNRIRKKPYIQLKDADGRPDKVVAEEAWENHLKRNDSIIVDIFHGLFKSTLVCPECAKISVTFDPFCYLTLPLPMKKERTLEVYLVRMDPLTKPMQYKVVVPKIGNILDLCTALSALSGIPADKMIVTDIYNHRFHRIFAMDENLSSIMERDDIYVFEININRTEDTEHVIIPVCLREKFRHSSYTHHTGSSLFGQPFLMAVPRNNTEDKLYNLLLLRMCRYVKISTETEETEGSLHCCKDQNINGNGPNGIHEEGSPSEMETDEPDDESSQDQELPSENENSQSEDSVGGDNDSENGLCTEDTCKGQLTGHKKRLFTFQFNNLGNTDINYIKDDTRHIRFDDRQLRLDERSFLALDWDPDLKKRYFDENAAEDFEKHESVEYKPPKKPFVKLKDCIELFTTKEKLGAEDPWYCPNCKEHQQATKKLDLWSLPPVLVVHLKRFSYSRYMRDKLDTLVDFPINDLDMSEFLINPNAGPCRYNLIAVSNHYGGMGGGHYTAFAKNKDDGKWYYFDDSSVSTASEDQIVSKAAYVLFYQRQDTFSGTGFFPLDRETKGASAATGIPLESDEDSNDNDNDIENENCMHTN
Method in brief: as §1

Measured: log2 ratio of Biotin-Ahx-Ub-VS probe labelling

O=C(CCl)N1CCCCCC1c1ncon1 (centres undefined)
inactive: OTUD6B -0.149 | OTUD7B -0.512 | PRPF8 -0.173 | PSMD7 -0.174 | UCHL3 0.279 | UCHL5 -0.229 | USP10 -0.0372 | USP15 -0.142
active: UCHL1 -1.82
